{"source": "PubChem BioAssay AID2314", "about": "(National Center for Advancing Translational Sciences (NCATS), 2010)", "note": "Where “and” joins values, the source holds several entries; their conditions need not be identical. Equal values may be shown once. The whole screen tested about 300,000 compounds, of which about 37,000 (12%) were called active. Cut-off read from the data, not from the text of the source: active = max response mostly above about 13% (no sharp cut-off); inactive = mostly below about 14%. The sample as a whole holds a higher share of actives than the screen did."}
{"assay": "Cycloheximide Counterscreen for Small Molecule Inhibitors of Shiga Toxin; note: read at 38.3 µM for the half of the compounds with a filed dose; 0% is about no effect", "conditions": "cell reporter, cycloheximide protein synthesis inhibition counterscreen; hits give high values"}
{"smiles": "COc1ccc(OCc2cc(C(=O)NCC3(C)COC3)no2)c(Cl)c1", "max response": "40.1% (active)"}
{"smiles": "COc1ccc(NC(=O)c2ccc(OC)cc2)cc1", "max response": "45.1% (active)"}
{"smiles": "CCOc1ccccc1NC(=O)NC1CCCCCCC1", "max response": "10.6% (inactive)"}
{"smiles": "COc1ccc(/C=C/C(=O)OCC(=O)Nc2cccc(Oc3ccccc3)c2)c(OC)c1", "max response": "-2% (inactive)"}
{"smiles": "Cc1noc(C)c1-c1ccc2ncnc(NCc3ccc4[nH]ccc4c3)c2c1", "max response": "56.1% (active)"}
{"smiles": "COc1cccc(NCCC(=O)c2cccc([N+](=O)[O-])c2)c1", "max response": "34.7% (active)"}
{"smiles": "COc1ccc2c(c1)C(NS(=O)(=O)OCC(Cl)(Cl)Cl)CCC2", "note": "(stereo not drawn)", "max response": "0.921% (inactive)"}
{"smiles": "O=C(NCC1CCCO1)c1cc(-c2ccccc2)nc2ccccc12", "note": "(stereo not drawn)", "max response": "9.86% (inactive)"}
{"smiles": "O=C(NCCCn1ccnc1)C1CCCN(S(=O)(=O)c2cc(Cl)ccc2Cl)C1", "note": "(stereo not drawn)", "max response": "-4.82% (inactive)"}
{"smiles": "Cc1c(C(=O)NC(=S)NCc2cccnc2)oc2ccccc12", "max response": "6.33% (inactive)"}
{"smiles": "CCCc1nc(-c2cc3cc(C)ccc3[nH]c2=O)no1", "max response": "2.4% (inactive)"}
{"smiles": "COc1ccc(NC(=O)C(NC(C)=O)C(=O)NCc2ccccc2Cl)cc1", "note": "(stereo not drawn)", "max response": "1.56% (inactive)"}
{"smiles": "COCc1cc(C)nc(SCC(=O)Nc2cccc(C)c2)c1C#N", "max response": "5.77% (inactive)"}
{"smiles": "CCn1cc(CN2CCC(C(=O)Nc3cccc(-c4cccc(Cl)c4)c3)CC2)c(C)n1", "max response": "-9.71% (inactive)"}
{"smiles": "Cc1ccc(OCC(=O)NCCCNC(=O)c2ccco2)cc1C", "max response": "-3.33% (inactive)"}
{"smiles": "Cc1cccc(C(=O)OC(C)CN2CCCC2)c1", "note": "(stereo not drawn)", "max response": "6.5% (inactive)"}
{"smiles": "COc1ccc(NC(=O)c2sc(N)nc2-c2ccccc2)cc1", "max response": "1.95% (inactive)"}
{"smiles": "Cc1cc(F)ccc1NC(=S)NCCc1ccccc1", "max response": "5.78% (inactive)"}
{"smiles": "CCC(C(=O)Nc1ccc(C(C)C)cc1)c1ccccc1", "note": "(stereo not drawn)", "max response": "-1.28% (inactive)"}
{"smiles": "O=C(O)CCCc1ccccc1", "max response": "-4.62% (inactive) and -1.89% (inactive)"}
{"smiles": "Cc1cc(C)cc(C(=O)NC(=S)Nc2ccc3[nH]c(=O)[nH]c3c2)c1", "max response": "-3.08% (inactive)"}
{"smiles": "COc1ccccc1-n1nnnc1S(=O)(=O)Cc1ccc(Cl)cc1", "max response": "16.8% (active)"}
{"smiles": "COc1ccccc1NC(=O)c1ccc(N2CC3CC(C2)c2cccc(=O)n2C3)c(NC(=O)c2cccnc2)c1", "note": "(stereo not drawn)", "max response": "-5.5% (inactive)"}
{"smiles": "O=C(CCN1C(=O)C2C3CCC(C3)C2C1=O)Nc1ccc(Cl)cc1Cl", "note": "(stereo not drawn)", "max response": "3.53% (inactive)"}
{"smiles": "COc1ccc(Br)cc1C1C2C=CCC(C)C2C(=O)N1Cc1ccccc1", "note": "(stereo not drawn)", "max response": "2.32% (inactive)"}
{"smiles": "Cc1c(CCC(=O)O)c(=O)oc2cc3occ(-c4ccccc4)c3cc12", "max response": "-1.34% (inactive)"}
{"smiles": "Cc1ccc(NC(=O)c2oc3ccccc3c2C)c([N+](=O)[O-])c1", "max response": "29.7% (active)"}
{"smiles": "Cc1cc2ccccn2c1C(=O)c1cccc(S(=O)(=O)N2CCOCC2)c1", "max response": "-0.598% (inactive)"}
{"smiles": "CCOc1ccc(NC(=O)CC(Cc2ccc(Cl)cc2)C(=O)O)cc1", "note": "(stereo not drawn)", "max response": "-1.1% (inactive)"}
{"smiles": "CN(NC(=O)c1ccccc1F)c1nc(C(F)(F)F)nc2ccccc12", "max response": "-3.39% (inactive)"}
{"smiles": "O=C1C=C(c2ccc(Cl)cc2)C(=O)N1Nc1ccccc1", "max response": "-6.32% (inactive)"}
{"smiles": "CC(C)(C)C(=O)NC1CC2CCCC(C1)N2C(=O)Nc1ccccc1F", "note": "(stereo not drawn)", "max response": "-1.8% (inactive)"}
{"smiles": "O=C(Nc1ccc2c(c1)OCO2)C1CC(c2c(F)cccc2Cl)=NO1", "note": "(stereo not drawn)", "max response": "31.8% (active)"}
{"smiles": "Cc1cc(NS(=O)(=O)c2ccc(NC(=O)c3cccnc3)cc2)nc(C)n1", "max response": "1.8% (inactive)"}
{"smiles": "O=C(N[C@@H](Cc1ccccc1)C(=O)OCc1ccccc1)c1nc[nH]c1C(=O)N[C@@H](Cc1ccccc1)C(=O)OCc1ccccc1", "max response": "-1.4% (inactive)"}
{"smiles": "CN1CCN(Cc2ccc(OC(F)(F)F)cc2)CC1", "max response": "-2.95% (inactive)"}
{"smiles": "O=C(Nc1ccccc1)N1CCN(C2c3ccccc3-c3ccccc32)CC1", "max response": "-0.816% (inactive)"}
{"smiles": "Nc1nc(SCC(=O)NCCN2CCOCC2)nc2sc3c(c12)CCC3", "max response": "-2.27% (inactive)"}
{"smiles": "CC(=O)Nc1ccc(/C=N/Nc2ccc(C(=O)c3c(C)cc4ccccn34)cc2[N+](=O)[O-])cc1", "max response": "3.53% (inactive)"}
{"smiles": "Cc1cc(C(=O)COC(=O)CNC(=O)c2ccc(F)cc2)c(C)n1Cc1ccco1", "max response": "106% (active)"}
{"smiles": "Cc1ccccc1Nc1nc(-c2cccnc2)cs1", "max response": "40.6% (active)"}
{"smiles": "COc1cccc(CNC(=O)CCC2CCCN(C(=O)c3ccc(F)c(Cl)c3)C2)c1", "note": "(stereo not drawn)", "max response": "0.816% (inactive)"}
{"smiles": "CCCn1c(C2CCCN2c2nc(-c3ccc(OC)cc3)cs2)nc2ccccc21", "note": "(stereo not drawn)", "max response": "3.07% (inactive)"}
{"smiles": "CC1(C)CCSC(/C=C/c2ccccc2)=N1", "max response": "32.8% (active)"}
{"smiles": "Cc1cc(C)cc(C(=O)OCC(=O)NCCNC(=O)COC(=O)c2cc(C)cc(C)c2)c1", "max response": "19% (inactive)"}
{"smiles": "O=C(Nc1cc(N2CCOCC2)ncn1)NC1(C(F)(F)F)Oc2ccc(Cl)cc2O1", "note": "(stereo not drawn)", "max response": "45.4% (active)"}
{"smiles": "CCCOc1ccc(NC(=O)C2CCCNC2=O)cc1", "note": "(stereo not drawn)", "max response": "16.5% (inactive)"}
{"smiles": "COC(=O)CSc1nc2c(c(C3CC=CCC3)c1C#N)CCC2", "note": "(stereo not drawn)", "max response": "-1.01% (inactive)"}
{"smiles": "O=C(Cc1cccs1)Nc1nnc(SCc2ccc(F)cc2)s1", "max response": "-3.78% (inactive)"}
{"smiles": "Cc1cccc(NC(=O)c2cc(N3C(=O)CCC3=O)ccc2Cl)n1", "max response": "-1.19% (inactive)"}
{"smiles": "COc1ccc(N2CCN(C(=O)c3ccccc3NC(=O)C3=C(C)OCCS3)CC2)cc1", "max response": "-5.37% (inactive)"}
{"smiles": "O=C(Nc1ccccc1)O/N=C1/CCCc2occc21", "max response": "19.6% (active)"}
{"smiles": "CSc1ccc(/C=N\\NC(=O)COc2ccc(Cl)cc2Br)cc1", "max response": "11.1% (inactive)"}
{"smiles": "COc1cccc2sc(Nc3nc(C)c(C(C)=O)s3)nc12", "max response": "16.2% (active)"}
{"smiles": "COCCn1c(=S)[nH]c2cc(C(=O)NCCc3ccc(OC)c(OC)c3)ccc2c1=O", "max response": "-1.71% (inactive)"}
{"smiles": "Cn1c2c(c(=O)n(C)c1=O)C(c1cccc([N+](=O)[O-])c1)Nc1ccccc1O2", "note": "(stereo not drawn)", "max response": "-1.06% (inactive)"}
{"smiles": "COc1ccc(OC)c(NC(=O)c2cccc(S(=O)(=O)N3CCN(C(C)=O)CC3)c2)c1", "max response": "-2.4% (inactive)"}
{"smiles": "Cc1ccc(C(=O)Cn2cccn2)cc1", "max response": "6.54% (inactive)"}
{"smiles": "O=C(/C=C/c1cccc([N+](=O)[O-])c1)N1CCN(Cc2ccccc2)CC1", "max response": "21.5% (inactive)"}
{"smiles": "C/C(=N\\NS(=O)(=O)c1ccc(Cl)cc1)c1ccc(NC(=O)c2ccco2)cc1", "max response": "34.2% (active)"}
{"smiles": "CCn1c2ccc(F)cc2c2nnc(SCCN3CCOCC3)nc21", "max response": "8.52% (inactive)"}
{"smiles": "O=C(CN1C2=NCCN2c2ccccc21)c1cccs1", "max response": "4.8% (inactive)"}
{"smiles": "CCOC(=O)c1cc(Sc2ccccc2N)cc(C(=O)OCC)n1", "max response": "-2.14% (inactive)"}
